Laboratory results published in PubChem BioAssay (NCATS).
“And” between values parts separate entries of the source, which are not always exact repeats. Identical values can stand only once. Results filed as inconclusive are left out. The source made the active and inactive calls. Unless noted, the call rests on the fitted dose curve; in most records, active means well fitted curve in the direction sought with a large enough effect; inconclusive means small, poorly fitted or top-dose-only effect, or another doubt; inactive means no such curve, though single readings can be large; an effect the other way counts as inactive or inconclusive.

Tests used:
[1] = target: Calcium and integrin-binding protein 1 (Homo sapiens) (UniProt Q99828); test: Primary qHTS for Identification of Calcium Integrin Binding Protein 1 (CIB1) Competitor (AID 1508620);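 further: GST tagged CIB1 binding a fluorescein labelled alphaIIb integrin peptide tracer; top concentration of the series differs between compounds; on the % scale 0 is the no-effect control and ±100 the full control effect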
Chain of Calcium and integrin-binding protein 1 (Homo sapiens) (Q99828 whole entry, looked up): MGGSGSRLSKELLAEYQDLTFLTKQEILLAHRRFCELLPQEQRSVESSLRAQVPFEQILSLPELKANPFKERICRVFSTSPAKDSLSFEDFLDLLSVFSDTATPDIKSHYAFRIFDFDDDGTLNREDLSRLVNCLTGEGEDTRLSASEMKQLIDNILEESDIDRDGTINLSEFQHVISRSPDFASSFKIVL
Outline: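 CIB1-GST (1 uM final) and compound incubated 15 min at room temperature before adding FITC-alphaIIb peptide tracer (100 nM final). Competition for binding read by fluorescence polarization (ex 480, em 540) after another 15 min at room temperature.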

[2] = target: Cytochrome P450 2C9 (Homo sapiens) (UniProt P11712); test: Cytochrome P450 family 2 subfamily C member 9 (CYP2C9) small molecule antagonists: luciferase biochemical (cell-free) qHTS assay (AID 1645842; active means well fitted curve in the direction sought with a large enough effect in the repeat runs; an effect the other way counts as inactive or inconclusive; further: nearly all actives have a fitted effect of over 55% in size; further: potency means the concentration at half of the fitted maximal effect; on activity change, negative = inhibition: on the % scale 0 is the no-effect control and ±100 the full control effect)
Chain of Cytochrome P450 2C9 (Homo sapiens) (P11712 whole entry, looked up): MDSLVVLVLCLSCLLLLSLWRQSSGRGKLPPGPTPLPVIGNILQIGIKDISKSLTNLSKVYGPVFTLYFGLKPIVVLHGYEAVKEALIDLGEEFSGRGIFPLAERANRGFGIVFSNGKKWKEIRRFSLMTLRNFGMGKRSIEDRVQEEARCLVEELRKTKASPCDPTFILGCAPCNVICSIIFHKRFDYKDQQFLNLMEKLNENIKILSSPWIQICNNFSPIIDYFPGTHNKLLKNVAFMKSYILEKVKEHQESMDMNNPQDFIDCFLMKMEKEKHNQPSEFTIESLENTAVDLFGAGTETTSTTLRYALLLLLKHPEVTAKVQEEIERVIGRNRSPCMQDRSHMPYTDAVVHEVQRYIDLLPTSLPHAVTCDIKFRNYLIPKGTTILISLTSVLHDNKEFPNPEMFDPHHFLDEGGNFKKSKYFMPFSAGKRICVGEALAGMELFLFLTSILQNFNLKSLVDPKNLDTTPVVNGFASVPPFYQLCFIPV
Outline: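 Luminescence, after 20 min with luciferin detection reagent, reflected CYP2C9 turnover during a 1 h NADPH-driven reaction at 37C. Enzyme-substrate mix contained 0.4% bovine serum albumin and was preincubated with compound 10 min at room temperature.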

[3] = Primary qHTS for inhibitors of nuclear receptor binding SET domain protein 2 (NSD2) in an isogenic RCH-ACV NSD2 p.E1099K mutant (9B) (AID 1645876); further: nearly all actives have a fitted effect of over 70% in size; further: potency means the concentration at half of the fitted maximal effect
[4] = target: Cytochrome P450 2D6 (Homo sapiens) (UniProt P10635); test: Cytochrome P450 family 2 subfamily D member 6 (CYP2D6) small molecule antagonists: luciferase biochemical (cell-free) qHTS assay (AID 1645840; active means well fitted curve in the direction sought with a large enough effect in the repeat runs; an effect the other way counts as inactive or inconclusive; further: nearly all actives have a fitted effect of over 55% in size; further: potency means the concentration at half of the fitted maximal effect; on activity change, negative = inhibition: on the % scale 0 is the no-effect control and ±100 the full control effect)
Chain of Cytochrome P450 2D6 (Homo sapiens) (P10635 whole entry, looked up): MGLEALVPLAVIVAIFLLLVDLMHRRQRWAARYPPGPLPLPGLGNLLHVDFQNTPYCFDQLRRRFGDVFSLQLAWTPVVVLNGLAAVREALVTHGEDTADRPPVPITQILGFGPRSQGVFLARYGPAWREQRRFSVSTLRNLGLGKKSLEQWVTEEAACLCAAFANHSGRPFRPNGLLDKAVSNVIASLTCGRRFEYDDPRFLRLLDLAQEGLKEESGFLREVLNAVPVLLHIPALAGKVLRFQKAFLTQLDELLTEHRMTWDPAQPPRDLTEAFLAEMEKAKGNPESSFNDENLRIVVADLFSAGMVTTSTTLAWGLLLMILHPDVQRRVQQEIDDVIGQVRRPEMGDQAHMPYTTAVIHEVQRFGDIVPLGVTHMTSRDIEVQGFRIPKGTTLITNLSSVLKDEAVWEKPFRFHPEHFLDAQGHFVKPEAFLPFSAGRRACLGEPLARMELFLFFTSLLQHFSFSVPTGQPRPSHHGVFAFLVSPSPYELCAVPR
Outline: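 P450-Glo luminescent screen: recombinant CYP2D6 enzyme–proluciferin substrate mix preincubated with compound 10 min at room temperature, then NADPH regeneration added for 1 h at room temperature. Detection reagent added for 20 min; luciferin light read as relative luminescence units.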

[5] = target: Catechol O-methyltransferase (Homo sapiens) (UniProt P21964); test: Confirmatory Screen for Target Class Profiling of Small Molecule Inhibitors of Methyltransferases (AID 1745852; calls by dose curve; further: potency means the concentration at half of the fitted maximal effect; on activity change, negative = inhibition: on the % scale 0 is the no-effect control and ±100 the full control effect); settings: MTase-Glo luminescence, SAH detection, recombinant enzyme; measured here: COMT max response; stronger effect = lower value
Chain of Catechol O-methyltransferase (Homo sapiens) (P21964 whole entry, looked up): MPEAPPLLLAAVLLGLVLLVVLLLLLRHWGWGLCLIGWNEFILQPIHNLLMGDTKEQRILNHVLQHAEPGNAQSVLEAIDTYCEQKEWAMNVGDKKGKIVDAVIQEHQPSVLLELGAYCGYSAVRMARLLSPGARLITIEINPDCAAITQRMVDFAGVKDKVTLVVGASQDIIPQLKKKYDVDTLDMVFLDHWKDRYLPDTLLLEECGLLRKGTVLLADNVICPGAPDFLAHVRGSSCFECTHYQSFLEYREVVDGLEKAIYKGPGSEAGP

[6] = target: Guanidinoacetate N-methyltransferase (Homo sapiens) (UniProt Q14353); test: as above; settings: activity change, negative = inhibition: at 57.3 µM (top of the series) unless noted
[7] = target: Nicotinamide N-methyltransferase (Homo sapiens) (UniProt P40261); test: as above; settings: MTase-Glo luminescence, SAH detection, recombinant enzyme; measured here: NNMT max response; stronger effect = lower value
Chain of Nicotinamide N-methyltransferase (Homo sapiens) (P40261 whole entry, looked up): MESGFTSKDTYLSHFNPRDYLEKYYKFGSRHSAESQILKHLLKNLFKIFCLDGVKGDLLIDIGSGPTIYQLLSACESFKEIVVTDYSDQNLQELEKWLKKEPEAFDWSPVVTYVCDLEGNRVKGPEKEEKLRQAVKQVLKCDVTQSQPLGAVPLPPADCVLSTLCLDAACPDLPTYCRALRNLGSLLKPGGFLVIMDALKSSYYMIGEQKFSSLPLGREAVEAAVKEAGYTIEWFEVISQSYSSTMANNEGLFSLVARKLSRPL

[8] = target: Phenylethanolamine N-methyltransferase (Homo sapiens) (UniProt P11086); test: as above; settings: MTase-Glo luminescence, SAH detection, recombinant enzyme; measured here: PNMT max response; stronger effect = lower value
Chain of Phenylethanolamine N-methyltransferase (Homo sapiens) (P11086 whole entry, looked up, the tested form may be a part): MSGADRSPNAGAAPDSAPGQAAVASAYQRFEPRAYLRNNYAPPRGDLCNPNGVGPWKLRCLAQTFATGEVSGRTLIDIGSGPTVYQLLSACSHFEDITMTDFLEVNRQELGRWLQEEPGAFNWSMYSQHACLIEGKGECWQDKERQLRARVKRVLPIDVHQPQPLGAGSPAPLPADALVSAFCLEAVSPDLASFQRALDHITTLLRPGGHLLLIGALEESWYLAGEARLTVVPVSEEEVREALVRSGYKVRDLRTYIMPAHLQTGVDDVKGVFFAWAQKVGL

[9] = Primary qHTS for inhibitors of nuclear receptor binding SET domain protein 2 (NSD2) in an RCH-ACV wild type WT cells (2C) (AID 1645877); further: nearly all actives have a fitted effect of over 70% in size; further: potency means the concentration at half of the fitted maximal effect
[10] = target: N-terminal Xaa-Pro-Lys N-methyltransferase 1 (Homo sapiens) (UniProt Q9BV86); test: Confirmatory qHTS for Inhibitors of N-terminal methyltransferase 1 (NTMT1): MTaseGlo Assay (AID 1645874); further: potency means the concentration at half of the fitted maximal effect; nearly all actives have a fitted effect of over 65% in size
Chain of N-terminal Xaa-Pro-Lys N-methyltransferase 1 (Homo sapiens) (Q9BV86 whole entry, looked up): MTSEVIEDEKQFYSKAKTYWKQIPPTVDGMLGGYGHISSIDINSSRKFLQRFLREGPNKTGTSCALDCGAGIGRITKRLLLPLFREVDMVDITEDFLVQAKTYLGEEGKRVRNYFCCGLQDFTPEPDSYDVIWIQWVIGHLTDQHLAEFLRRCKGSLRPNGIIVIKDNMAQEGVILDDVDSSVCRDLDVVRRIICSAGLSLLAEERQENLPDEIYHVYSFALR
Outline: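 Compounds are incubated with 125 nM NTMT1 and 100 uM SAM for 15 min before the SPKRIA peptide (1 uM) starts a 30 min room-temperature methylation. SAH is measured by coupled luciferase luminescence and curves fitted to a Hill equation.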

[11] = NCATS anti-infectives library activity on the primary C. elegans qHTS viability assay (AID 1745855; calls by dose curve; further: potency means the concentration at half of the fitted maximal effect)
Outline: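 Viability is taken from GFP fluorescence of PE254-GFP-FLuc C. elegans imaged by laser cytometry over 7 days. Ten L1 worms per well grow at 21 °C on TOP10 E. coli capsules with titrated compound; levamisole marks toxicity.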

For `CCOCc1nc2c(N)nc3ccccc3c2n1CC(C)(C)O`, the Potency [1] was “inactive”, the Potency [2] was “inactive” and the Potency [3] was “inactive”.
With `CN(C)c1nc(NC2CCC(NC(=O)c3ccc(F)c(F)c3)CC2)nc2ccccc12` (stereo unspecified) the Potency [1] was “inactive”, the Potency [4] was 5.35 µM (active) and the Potency [3] was 6.49 µM (active). For the same molecule, the activity [5] was -11.9%, the activity change, negative = inhibition [6] was 0.153% and the activity [7] was -27.9%. For the same molecule, the activity [8] was -21.7%.
For `C=CC(=O)Nc1cc(Nc2ncc(Cl)c(-c3c[nH]c4ccccc34)n2)c(OC)cc1N(C)CCN(C)C`, the Potency [1] was “inactive” and the Potency [2] was 9.52 µM (active).
In the case of `Nc1nc2c(c(N3CCNCC3)n1)CCC1=C2[C@@H]2CCCC[C@@H]2O1`, the Potency [1] is reported as “inactive”, the Potency [4] is reported as 19 µM (active) and the Potency [9] is reported as 16.3 µM (active).
For `Cc1ccc(-c2ccc3c(ccc4sc5c(c43)NC[C@@H](C)NC5=O)n2)cn1`, the Potency [1] was “inactive”, the Potency [4] was “inactive” and the Potency [9] was 16.6 µM (active).
With `Cc1cc(N2CCN([C@@H]3CN[C@H](C(=O)N4CCSC4)C3)CC2)n(-c2ccccc2)n1` the Potency [1] was “inactive” and the Potency [2] was “inactive”.
In the case of `CC(C)S(=O)(=O)NC[C@H](C)c1ccc(NC(=O)c2cc(F)cc(F)c2)cc1`, the Potency [1] is reported as “inactive”, the Potency [2] is reported as 7.56 µM (active) and the Potency [3] is reported as “inactive”. For the same molecule, the Potency [9] was “inactive”.
With `CC(C)(C)NC(=O)[C@@H](c1cccnc1)N(C(=O)c1ccco1)c1ccc(C(C)(C)C)cc1` the Potency [1] was “inactive” and the Potency [2] was 5.35 µM (active).
For `O=C(NCc1ccc(F)cc1)C(=O)c1c[nH]c2ccccc12`, the Potency [1] was “inactive” and the Potency [2] was 1.9 µM (active).
With `C[C@@H]1CCN(C(=O)N2CCCC2)C[C@@H]1N(C)c1ncnc2[nH]ccc12` the Potency [1] was “inactive” and the Potency [2] was “inactive”.
In the case of `O=S(=O)(c1ccccc1)c1cnc2c(N3CCNCC3)cccc2c1`, the Potency [1] is reported as “inactive” and the Potency [2] is reported as 0.338 µM (active).
In the case of `CNS(=O)(=O)c1ccccc1Nc1nc(Nc2ccc(N3CCN(C)CC3)cc2OC)ncc1Cl`, the Potency [1] is reported as “inactive”, the Potency [2] is reported as 3.38 µM (active) and the Potency [3] is reported as 0.578 µM (active). For the same molecule, the Potency [9] was 0.649 µM (active).
With `O=C(Nc1ccc(Cl)cc1F)c1ccccc1O` the Potency [1] was “inactive” and the Potency [2] was 9.52 µM (active).
With `N#Cc1c(Oc2ccc(F)c(NC(=O)Cc3cccc(C(F)(F)F)c3)c2)ccc2nc(NC(=O)C3CC3)sc12` the Potency [1] was “inactive”, the Potency [2] was 0.338 µM (active) and the Potency [3] was 0.578 µM (active). For the same molecule, the Potency [9] was 1.15 µM (active).
With `CC(C)NCC(C(=O)N1CCN(c2ncnc3c2C(C)CC3O)CC1)c1ccc(Cl)cc1` (stereo unspecified) the Potency [1] was “inactive”, the Potency [2] was “inactive” and the Potency [3] was 1.83 µM (active). For the same molecule, the Potency [9] was 2.3 µM (active).
In the case of `CCOc1cc2ncc(C#N)c(Nc3ccc(F)c(Cl)c3)c2cc1NC(=O)/C=C/CN(C)C`, the Potency [1] is reported as “inactive”, the Potency [2] is reported as 3.79 µM (active) and the Potency [10] is reported as 1.2 µM (active). For the same molecule, the Potency [3] was 459 nM (active) and 742 nM (active), the Potency [9] was 1.03 µM (active) and 590 nM (active) and the activity [5] was -96.3%. For the same molecule, the Potency [6] was 4.82 µM (active), the activity [7] was -82.7% and the activity [8] was -97.3%. For the same molecule, the Potency [11] was 14.5 µM (active).
